Test results as given in the supplement of paper PMC8728848.
This excerpt belongs to a sample that is enriched for the strongest signals.

Tests used:
Experiment in all cases: glycan array binding signal (z-score within array); higher = stronger binding
Details in all cases: glycan notation: IUPAC condensed, linker removed
[1] = molecular target: Fuc(a1-2)Gal(b1-3)[Fuc(a1-4)]GlcNAc(b1-2)Man(a1-3)[Fuc(a1-2)Gal(b1-3)[Fuc(a1-4)]GlcNAc(b1-2)Man(a1-6)]Man(b1-4)GlcNAc(b1-4)[Fuc(a1-6)]GlcNAc(b1-4)[Fuc(a1-6)]GlcNAc
In short: (§1)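 The Consortium for Functional Glycomics database supplied 3228 glycan arrays, of which those lacking an available protein sequence were dropped. The binding signal, a within-array Z-score, was averaged across arrays of the same protein sequence and across linkers. Negative scores can be read as non-binding.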

[2] = molecular target: Fuc(a1-2)Gal(b1-4)GlcNAc(b1-2)Man
In short: as §1

[3] = molecular target: Fuc(a1-2)Gal(b1-4)GlcNAc(b1-2)[Fuc(a1-2)Gal(b1-4)GlcNAc(b1-4)]Man(a1-3)[Fuc(a1-2)Gal(b1-4)GlcNAc(b1-2)Man(a1-6)]Man(b1-4)GlcNAc(b1-4)GlcNAc
In short: as §1

[4] = molecular target: Fuc(a1-2)Gal(b1-4)[Fuc(a1-3)]GlcNAc
In short: as §1

[5] = molecular target: Fuc(a1-2)Gal(b1-4)[Fuc(a1-3)]GlcNAc(b1-3)Gal(b1-4)[Fuc(a1-3)]GlcNAc(b1-3)Gal(b1-4)[Fuc(a1-3)]GlcNAc
In short: as §1

[6] = molecular target: Fuc(a1-2)[Gal(a1-3)]Gal(b1-4)GlcNAc(b1-2)Man
In short: as §1

[7] = molecular target: Fuc(a1-2)[GalNAc(a1-3)]Gal(b1-4)GlcNAc(b1-6)GalNAc
In short: as §1

[8] = molecular target: Fuc(a1-3)[Gal(b1-4)]Glc6S
In short: as §1

[9] = molecular target: Fuc(a1-3)[Gal(b1-4)]GlcNAc(b1-6)[Gal(b1-3)GlcNAc(b1-3)]Gal(b1-4)Glc
In short: as §1

Gal(a1-3)Gal(b1-3)GlcNAc = molecular target: Gal(a1-3)Gal(b1-3)GlcNAc
In short: as §1

Gal(a1-3)GalNAc = molecular target: Gal(a1-3)GalNAc
In short: as §1

[10] = molecular target: Gal(b1-3)GlcNAc(a1-3)Gal(b1-4)GlcNAc
In short: as §1

[11] = molecular target: Gal(b1-3)GlcNAc(b1-3)Gal(b1-4)GlcNAc(b1-2)[Gal(b1-3)GlcNAc(b1-3)Gal(b1-4)GlcNAc(b1-6)]Man(a1-6)[Gal(b1-3)GlcNAc(b1-3)Gal(b1-4)GlcNAc(b1-2)Man(a1-3)]Man(b1-4)GlcNAc(b1-4)[Fuc(a1-6)]GlcNAc
In short: as §1

Gal(b1-4)Glc = molecular target: Gal(b1-4)Glc
In short: as §1

[12] = molecular target: Gal(b1-4)GlcNAc(a1-6)Gal(b1-4)GlcNAc
In short: as §1

Gal(b1-4)GlcNAc(b1-2)Man = molecular target: Gal(b1-4)GlcNAc(b1-2)Man
In short: as §1

[13] = molecular target: Gal(b1-4)GlcNAc(b1-2)[Gal(b1-4)GlcNAc(b1-4)]Man(a1-3)[Gal(b1-4)GlcNAc(b1-2)[Gal(b1-4)GlcNAc(b1-6)]Man(a1-6)]Man(b1-4)GlcNAc(b1-4)GlcNAc
In short: as §1

[14] = molecular target: Gal(b1-4)GlcNAc(b1-3)Gal(b1-4)GlcNAc(b1-2)Man(a1-3)[Gal(b1-4)GlcNAc(b1-3)Gal(b1-4)GlcNAc(b1-2)Man(a1-6)]Man(b1-4)GlcNAc(b1-4)GlcNAc
In short: as §1

[15] = molecular target: Gal(b1-4)GlcNAc(b1-3)Gal(b1-4)GlcNAc(b1-2)Man(a1-3)[Gal(b1-4)GlcNAc(b1-3)Gal(b1-4)GlcNAc(b1-2)Man(a1-6)]Man(b1-4)GlcNAc(b1-4)[Fuc(a1-6)]GlcNAc
In short: as §1

[16] = molecular target: Gal(b1-4)GlcNAc(b1-3)Gal(b1-4)GlcNAc(b1-3)Gal(b1-4)GlcNAc(b1-3)Gal(b1-4)GlcNAc(b1-2)Man(a1-3)[Gal(b1-4)GlcNAc(b1-3)Gal(b1-4)GlcNAc(b1-3)Gal(b1-4)GlcNAc(b1-3)Gal(b1-4)GlcNAc(b1-2)Man(a1-6)]Man(b1-4)GlcNAc(b1-4)[Fuc(a1-6)]GlcNAc
In short: as §1

[17] = molecular target: Gal(b1-4)GlcNAc(b1-3)Gal(b1-4)GlcNAc(b1-3)Gal(b1-4)GlcNAc(b1-3)Gal(b1-4)GlcNAc(b1-3)Gal(b1-4)GlcNAc(b1-2)Man(a1-3)[Gal(b1-4)GlcNAc(b1-3)Gal(b1-4)GlcNAc(b1-3)Gal(b1-4)GlcNAc(b1-3)Gal(b1-4)GlcNAc(b1-3)Gal(b1-4)GlcNAc(b1-2)Man(a1-6)]Man(b1-4)GlcNAc(b1-4)GlcNAc
In short: as §1

[18] = molecular target: Gal(b1-4)GlcNAc(b1-3)Gal(b1-4)GlcNAc(b1-3)Gal(b1-4)GlcNAc(b1-3)Gal(b1-4)GlcNAc(b1-3)Gal(b1-4)GlcNAc(b1-2)[Gal(b1-4)GlcNAc(b1-3)Gal(b1-4)GlcNAc(b1-3)Gal(b1-4)GlcNAc(b1-3)Gal(b1-4)GlcNAc(b1-3)Gal(b1-4)GlcNAc(b1-6)]Man(a1-6)[Gal(b1-4)GlcNAc(b1-3)Gal(b1-4)GlcNAc(b1-3)Gal(b1-4)GlcNAc(b1-3)Gal(b1-4)GlcNAc(b1-3)Gal(b1-4)GlcNAc(b1-2)Man(a1-3)]Man(b1-4)GlcNAc(b1-4)[Fuc(a1-6)]GlcNAc
In short: as §1

[19] = molecular target: Gal(b1-4)GlcNAc(b1-3)Gal(b1-4)GlcNAc(b1-3)Gal(b1-4)GlcNAc(b1-3)Gal(b1-4)GlcNAc(b1-3)Gal(b1-4)GlcNAc(b1-3)Gal(b1-4)GlcNAc(b1-2)Man(a1-3)[Gal(b1-4)GlcNAc(b1-3)Gal(b1-4)GlcNAc(b1-3)Gal(b1-4)GlcNAc(b1-3)Gal(b1-4)GlcNAc(b1-3)Gal(b1-4)GlcNAc(b1-3)Gal(b1-4)GlcNAc(b1-2)Man(a1-6)]Man(b1-4)GlcNAc(b1-4)GlcNAc
In short: as §1

Gal3S(b1-4)Glc = molecular target: Gal3S(b1-4)Glc
In short: as §1

GalNAc3S(b1-4)GlcNAc = molecular target: GalNAc3S(b1-4)GlcNAc
In short: as §1

[20] = molecular target: GalNAc3S(b1-4)[Fuc(a1-3)]GlcNAc
In short: as §1

GalNAc4S6S(b1-4)GlcNAc = molecular target: GalNAc4S6S(b1-4)GlcNAc
In short: as §1

B1: GS13599A-bth-520-23-520 (Bacteroides thetaiotaomicron) (protein)
chain: SEDTMDRINKDHDHTTSVASRFILADVITSTAFSNASGDINTYASSYIEYEVGVDNQLYYAEVRENEPSSSSTFNNSWNGIYSSLKNARIIIDQCGEGGRDHGNDVTRGMAEVMAAYNCALIADFFGDAPCSQAALVDEKGSPVYMTPKMDTQQEIYTQIISYLDDAIANLQKEDLADVTEQDFLYAGDADKWLKFAYGLKARYTMRLINRSSNKSADYEKVLDYVSKSFTSADDQAAFDIYDSNNINPFYGFYNSRAGFGASTSLGTKLLAYNDPRANRAFFTPIVDKKRSQVAANDPSLVPAPNGSPDQSTSKYGISAFVYAKTAPTLLMSYHELMFLKAEALCRLNRDAEDALKEAVVAGLLNAENSISIAIKELGSGLNTNSSEVITETSAGKYFDDVVKAKYAANPLQETMIQKYLAMWGASGEATETYNDFRRMKGLNENFITLTNPNNSSKFPLRYPYGNSDTAANPEVKAAYGNGDYVYSEPVWWAGGSR
B1 was tested, and the “glycan array binding signal (z-score)” value [1] was 0.741, the “glycan array binding signal (z-score)” value [2] was -0.841 and the “glycan array binding signal (z-score)” value [3] was 2.4. The “glycan array binding signal (z-score)” value [4] was 0.206, the “glycan array binding signal (z-score)” value [5] was -0.474 and the “glycan array binding signal (z-score)” value [6] was -0.234. The “glycan array binding signal (z-score)” value [7] was -1.38, the “glycan array binding signal (z-score)” value [8] was 0.474 and the “glycan array binding signal (z-score)” value [9] was -0.479. The “glycan array binding signal (z-score)” value (Gal(a1-3)Gal(b1-3)GlcNAc) was -0.349, the “glycan array binding signal (z-score)” value (Gal(a1-3)GalNAc) was -1.08 and the “glycan array binding signal (z-score)” value [10] was 0.206. For the same binder, the “glycan array binding signal (z-score)” value [11] was 2.93, the “glycan array binding signal (z-score)” value (Gal(b1-4)Glc) was -0.435 and the “glycan array binding signal (z-score)” value [12] was -1.2. The “glycan array binding signal (z-score)” value (Gal(b1-4)GlcNAc(b1-2)Man) was 2.44, the “glycan array binding signal (z-score)” value [13] was -0.453 and the “glycan array binding signal (z-score)” value [14] was 3.32. For the same binder, the “glycan array binding signal (z-score)” value [15] was 1.38, the “glycan array binding signal (z-score)” value [16] was 2.46 and the “glycan array binding signal (z-score)” value [17] was 3.9. The “glycan array binding signal (z-score)” value [18] was 7.02, the “glycan array binding signal (z-score)” value [19] was 0.294 and the “glycan array binding signal (z-score)” value (Gal3S(b1-4)Glc) was 3.17. The “glycan array binding signal (z-score)” value (GalNAc3S(b1-4)GlcNAc) was 0.897, the “glycan array binding signal (z-score)” value [20] was 2.41 and the “glycan array binding signal (z-score)” value (GalNAc4S6S(b1-4)GlcNAc) was -1.28.
